Cruzain Triton: cruzain (T. cruzi) inhibition with detergent; P25779; purified cruzain, Z-FR-AMC fluorescence, 0.01% Triton; Potency, µM, without a hit: max response, negative = inhibition, usual class: inhibitors; 0.43% of 200,000 active;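 further: plate controls were neutral wells for no effect and buffer without enzyme for full effect; nearly all actives have a fitted effect of over 40% in size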
Target sequence (P25779 123-467 limits assumed): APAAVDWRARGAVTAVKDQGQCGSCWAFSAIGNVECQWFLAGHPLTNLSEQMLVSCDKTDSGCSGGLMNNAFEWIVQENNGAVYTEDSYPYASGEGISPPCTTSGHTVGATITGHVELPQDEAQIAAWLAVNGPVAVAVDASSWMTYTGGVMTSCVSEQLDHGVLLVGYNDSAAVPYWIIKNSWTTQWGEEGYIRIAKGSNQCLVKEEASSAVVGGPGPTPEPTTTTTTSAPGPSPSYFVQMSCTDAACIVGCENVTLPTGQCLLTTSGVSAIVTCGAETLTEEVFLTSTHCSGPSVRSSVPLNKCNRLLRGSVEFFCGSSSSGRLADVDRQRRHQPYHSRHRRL
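Z-FR-AMC hydrolysis (2 uM substrate) by cruzain (1.5 nM) monitored kinetically at ex 360/em 450 nm after 15 min room-temperature compound exposure; 0.01% Triton X-100, pH 5.5, 5 mM DTT.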
Cruzain inh noDet: inhibitors of Trypanosoma cruzi cruzain without detergent. P25779. purified cruzain, Z-FR-AMC fluorescence, no detergent. Potency, µM, for inactives: max response, negative = inhibition, usual class: inhibitors. 2.3% of 200,000 active. AID 1476;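 further: plate controls were enzyme without inhibitor for no effect and buffer without enzyme for full effect; nearly all actives have a fitted effect of over 40% in size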
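Detergent-free condition (0.00005% Triton X-100) in acetate buffer pH 5.5 with DTT. 1.5 nM enzyme and compound were pre-mixed 15 min, then 2 uM Z-FR-AMC substrate added; reaction progress from fluorescence change between first and third reads (60 s).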
* = called active by the depositor; ? = inconclusive; ! = a repeat was not active. An excerpt weighted towards active compounds, which were near 2.4% of everything screened. The call rests on the fitted dose curve; in most records, active means well fitted curve in the direction sought with a large enough effect; inconclusive means small, poorly fitted or top-dose-only effect, or another doubt; inactive means no such curve, though single readings can be large; an effect the other way counts as inactive or inconclusive. Potency means the concentration at half of the fitted maximal effect.

SMILES	Cruzain Triton	Cruzain inh noDet
O=C(COC(=O)/C=C/c1ccccc1)Nc1cc(C(F)(F)F)ccc1N1CCOCC1	-2%	-2%
Cc1cccc(OCCCC(=O)Nc2ccc(S(N)(=O)=O)cc2)c1C	-4%	?
O=C(Nc1ccc(Cl)cc1)Nc1nc(-c2sccc2Br)cs1	6%	10µM*
O=C(CSc1nc2ccccc2[nH]1)c1ccc(Cl)s1	-4%	10µM*
COc1ccc(-c2cc(C(F)(F)F)nc(N3CCCCCC3)n2)cc1	-1%	6%
O=C(CNC(=O)c1ccccc1F)OCc1cc(=O)n2nc(C3CCCCC3)sc2n1	-9%	-6%
O=C(CC1S/C(=N/N=C/c2cccs2)NC1=O)Nc1ccc(Cl)cc1 (configuration not stated)	-2%	-27%
CC(C)c1ccc(NS(=O)(=O)c2ccc3[nH]cc(C(=O)N4CCCC4)c(=O)c3c2)cc1	-6%	14%
Cc1cccc(-n2c(/C=C/c3ccccc3O)nc3ccccc3c2=O)c1	-6%	?
O=C(CN(c1cccc(C(F)(F)F)c1)S(=O)(=O)c1ccc(Cl)c([N+](=O)[O-])c1)NCc1ccccc1	-7%	8%
COc1ccccc1NC(=O)CN1C(=O)C2(SCC(=O)N2c2ccc(F)c(F)c2)c2ccccc21 (configuration not stated)	-5%	16µM*
COc1ccc(/C=C(\C#N)C(=O)OCC(=O)Nc2c(C)cccc2C)cc1	-1%	?
CCN(CC)C(=S)SCC(=O)Nc1nc(-c2ccccc2)c(-c2ccccc2)o1	-2%	32µM*
O=C(COC(=O)c1cc([N+](=O)[O-])ccc1NCc1ccccc1)NC1CCCc2ccccc21 (configuration not stated)	2%	25µM*
Cc1cc(C)c(-c2cc(NC(=O)COC(=O)c3ccc(C#N)cc3)n(-c3ccccc3)n2)cc1C	-6%	16µM*
COC(=O)NC1C=CCCC1C(C)=O (configuration not stated)	1%	6%
Cc1ccccc1OCCn1c(CCNC(=O)C(C)C)nc2ccccc21	-4%	1%
COCCNc1ncnc2ccc(-c3cccc(OC)c3)cc12	0%	0%
Oc1ccc(Nc2nc(NCC3CCCO3)c3ccccc3n2)cc1 (configuration not stated)	-25%	-27%
CCOC(=O)CNC(=O)c1ccc2c(c1)OCCO2	8%	-4%
Cc1cc(C)c(NC(=O)COC(=O)/C=C/c2cccc(C(F)(F)F)c2)c(C)c1	-6%	0%
CCc1nn(CC(=O)NCc2cccc(OC)c2)c(=O)c2cc3cc(F)ccc3n12	-1%	-1%
NC(=O)c1cc(-c2ccccc2)nc(Oc2ccccc2)n1	-3%	-14%
CC(=O)c1ccc(NC(=O)c2ccc(-c3nc(COc4ccc(C)cc4)c(C)o3)cc2)cc1	-3%	1µM*
O=C(COC(=O)C(Cc1c[nH]c2ccccc12)NC(=O)c1ccc(Br)cc1)c1ccc(Cl)cc1 (configuration not stated)	-1%	?
SMILES	Cruzain Triton	Cruzain inh noDet
COc1ccc(C2C(C#N)=C(N)Oc3c2c(=O)oc2ccccc32)cc1Cn1cc([N+](=O)[O-])cn1 (configuration not stated)	-4%	25µM*
Cc1cn(C)c(CC(=O)N2CCN(c3ccc(F)cc3)CC2)c1C(=O)O	3%	-4%
Nc1c(-c2nc(-c3ccc4c(c3)OCO4)cs2)c2ccccn2c1C(=O)c1ccccc1	-3%	4µM*
O=C1c2ccccc2C(=O)N1CC(=O)N1c2ccccc2Sc2ccc(C(F)(F)F)cc21	-7%	?
CNC(=S)N1N=C(c2ccc(C)cc2)CC1c1ccc(OC)cc1 (configuration not stated)	-3%	-1%
CCOc1nc2cccc(C(=O)OC(C)OC(=O)OC3CCCCC3)c2n1Cc1ccc(-c2ccccc2-c2nn[nH]n2)cc1 (configuration not stated)	14µM*	?
CCc1ccc(NC(=O)CN2C(=O)C(=O)c3ccccc32)cc1	-5%	12%
Cc1cc(C)cc(Nc2cc(-c3ccccc3)nc(C)n2)c1	-14%	-3%
COc1ccc(-c2cc(C#N)nc(N3CCNCC3)n2)cc1	-24%	32µM*
CCN(c1ccccc1)S(=O)(=O)c1ccc(Cl)c(NC(=O)COC(=O)c2cccc(OC)c2O)c1	-4%	?
COc1ccc(/C(N)=N/OC(=O)c2cc(-c3ccccc3)nc3ccccc23)cc1	-2%	20µM*
COc1ccc2cc(/C=N/NC(=O)c3ccc(CN(c4cccc(Cl)c4Cl)S(C)(=O)=O)cc3)c(Cl)nc2c1	-12%	25µM*
Cc1ccc(-c2cc(C(=O)Nc3cnn(C45CC6CC(CC(C6)C4)C5)c3)no2)cc1	5%	13µM*
CCOc1ccc(-n2nc(CO)c(C(=O)NCc3ccccn3)n2)cc1	-4%	-7%
COc1ccc(NC(=O)c2oc3ccccc3c2NC(=O)c2cc(OC)c(OC)c(OC)c2)cc1	-2%	21%
CCN(CC)CCCNC(=S)N1CCn2c(nc3ccccc32)C1	13µM*	-4%
Cc1ccc(N2CCN(C(=O)c3c(C)oc4ncnc(N5CCOCC5)c34)CC2)c(C)c1	0%	6%
Cc1cc(Oc2nc3c(C)cccn3c(=O)c2/C=C(\C#N)S(=O)(=O)c2ccc(Cl)cc2)ccc1Cl	-1%	13µM*
CCc1ccc(CNC(=O)c2ccc(NC(=O)N3CC(C)Sc4ccccc43)cc2)cc1 (configuration not stated)	-4%	?
Cc1cccc(OCc2nnc(SCC(=O)N3c4ccccc4Sc4ccc(Cl)cc43)o2)c1	-2%	13µM*
Cc1cc(Br)cc2c1N(Cc1ccccc1OC(C)C)C(=O)C2=O	-5%	-25%
O=C(Nc1ccc(N2CCN(c3ccc(F)cc3)CC2)c(C(=O)O)c1)c1ccccc1F	3%	5%
CO[C@@H]1/C=C\O[C@]2(C)Oc3c(C)c(O)c4c(O)c(c(CN5CCN(C)CC5)c(O)c4c3C2=O)NC(=O)/C(C)=C\C=C[C@@H](C)[C@@H](O)[C@H](C)[C@@H](O)C(C)[C@H](OC(C)=O)[C@@H]1C (some centres not stated)	-14%	?
C/C(=N\NC(=S)NCCc1ccccc1)c1ccc(C)cc1	-8%	-12%
Cc1cc(C)nc(/N=C(/NC(=O)Nc2ccc(Cl)c(Cl)c2)Nc2cccc(Cl)c2)n1	0%	7.9µM*
SMILES	Cruzain Triton	Cruzain inh noDet
COc1cccc(-n2c(/C=C/c3ccccc3O)nc3ccccc3c2=O)c1	-8%	20µM*
CCOc1ccc(S(=O)(=O)N2CCN(c3ccc(C)cc3C)CC2)c2ccccc12	-1%	3.2µM*
Cc1ccc(-c2nn3c(-c4cccc(Cl)c4)nnc3s2)cc1	-6%	?
COc1ccc(C2CC(=O)N3CN(C4CCCCC4)CSC3=C2C#N)c(OC)c1 (configuration not stated)	25µM*	28%
NNC(=O)c1ccc(COc2ccccc2)cc1	-1%	9%
CCc1ccc2ncc3c(-c4ccc(F)cc4)nn(CC(=O)NCc4ccccc4)c3c2c1	-1%	12%
Cc1ccc2c(c1)n([O-])c1c([n+]2=O)CCCC1	6%	-4%
COc1ccc(-c2[nH]ncc2C(=O)NCc2ccc(F)cc2)cc1	0%	-5%
COc1cccc(C(=O)c2c(N)c(-c3nc(-c4ccccc4)cs3)c3ccccn23)c1	-2%	10µM*
O=C(O)c1ccc(NC(=S)NC(NC(=O)c2ccco2)C(Cl)(Cl)Cl)cc1 (configuration not stated)	-5%	9%
Cc1cc(C)c2c(c1)/C(=N/NS(=O)(=O)c1ccccc1)CCC2	-7%	4%
